# Data taken from article PMC6212790, “How bacterial xenogeneic silencer rok distinguishes foreign from self DNA in its resident genome”.
# Over roughly 33,000 sequences, “e-score” has its median near -0.038; the highest 2% begin near 0.33. This is one part of a sample in which the highest values are shown more often than they occur.
# Target: T1, GST-Rok-C97-191 (Bacillus subtilis subsp. subtilis str. …, UniProt O34857 97-191)
# T1 sequence: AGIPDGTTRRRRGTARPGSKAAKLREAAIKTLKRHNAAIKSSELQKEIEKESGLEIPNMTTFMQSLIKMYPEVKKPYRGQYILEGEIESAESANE
# Test: protein binding microarray; Rok is a gene silencer of Bacillus subtilis; high values mean tight binding
# Conditions: protein: recombinant; tags: GST (pTH5325, pDEST15-Magic modified); dsDNA, one strand shown
# In short: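 Each has a 25-mer constant primer and a 35-mer variable part from a de Bruijn sequence of order 10, covering every non-palindromic 8-mer at least 32 times (palindromic 16). Preference for each 8-mer is given as a rank-based, unitless enrichment score (E-score). Its range runs from 0.5 (most favored) to −0.5 (most disfavored).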
row,Sequence,binding signal [E-score]
1,AAAATACT,0.371
2,ACGTAAGT,-0.0408
3,ATGACGTA,-0.0485
4,CGATTATC,0.0925
5,TATCTAGA,0.159
6,CGAGTTTC,0.049
7,CAAACTAC,0.446
8,TGCCTAAA,-0.0357
9,AGTAAAAC,0.246
10,CGAATCTA,0.256
11,CGTTCCGA,-0.149
12,ACATTACT,0.263
13,ATACATAC,0.338
14,ATTACCAC,0.181
15,ATTTTATA,0.385
16,CTAATTTC,0.272
17,AATACTAA,0.287
18,AATTCCTA,0.155
19,ACAACCAA,0.0769
20,TATAGTCA,0.119
21,CTACATAG,0.152
22,TCTACTAA,0.342
23,TATATCGA,0.314
24,AAATCTAC,0.441
25,AGCGGCAC,-0.177

row,Sequence,binding signal [E-score]
1,CTATTGTA,0.355
2,ACTATATG,0.283
3,GCGGCAGA,-0.0665
4,GAATAATA,0.349
5,AGTCTATC,-0.0937
6,AGAGTTTC,-0.0267
7,CCTCTTAA,-0.103
8,CGCCTACG,-0.0439
9,ACTATTGC,0.313
10,AGTAGTCA,0.259
11,TAAAAATA,0.351
12,CGTAGTTC,0.213
13,ACTATAGC,0.207
14,CGCTACTA,0.326
15,ATTTTTAA,0.146
16,AGTATATC,0.261
17,CGCGCTAC,-0.0357
18,AAAATAGT,0.404
19,ACAAAAAA,0.136
20,TAAACTAA,0.234
21,CTTATATA,0.321
22,CAATAAGA,-0.045
23,GTGCGAAC,-0.184
24,CGTGTAAC,0.0552
25,AATAACGA,0.169

row,Sequence,binding signal [E-score]
1,CAGTAGTA,0.362
2,GCGGTTAA,0.123
3,ATCTCTAA,0.106
4,TATAATAA,0.374
5,GCAACTAC,0.239
6,CCTTTTCC,-0.198
7,GAAAAACA,0.0708
8,ACTAACAC,0.0585
9,AATAATAT,0.321
10,CTAAATTA,0.141
11,GTAGTATA,0.428
12,AATTCTAT,0.286
13,ATATATGA,0.329
14,CGCTAATA,0.286
15,CGTCTGAA,-0.0845
16,GTATACCA,0.267
17,CACTGACG,0.009
18,AGTACTAA,0.277
19,TCCACTCA,-0.127
20,ACCCGCTA,0.0179
21,CTAATTAG,0.362
22,GAATGTAC,0.304
23,ACAGTAGT,0.258
24,ACCATAAC,0.0976
25,ACGTTTCC,-0.131

row,Sequence,binding signal [E-score]
1,TTATATAA,0.384
2,AAGTAAAA,0.335
3,GCCGCAAC,-0.128
4,CTATTACA,0.35
5,GAGTTTCA,-0.0326
6,AAGTGGTC,-0.168
7,ACCTTGGC,-0.158
8,AAGTGCGG,0.009
9,AAATCTGC,-0.0413
10,CAGGTAGA,0.223
11,CATTAATA,0.186
12,ATCTACCC,0.22
13,ATTATCTA,0.385
14,ACTAATAC,0.248
15,AAACTGGG,-0.197
16,AACGTGGA,0.103
17,GAAATGCA,-0.0957
18,AGAAAAGC,0.217
19,AGTCCTCC,-0.0852
20,AATAACCG,0.184
21,ACGAATAG,0.0145
22,CATCCATC,-0.0668
23,ACTATGTA,0.356
24,GGAATCTA,0.339
25,GAATATTC,0.339

row,Sequence,binding signal [E-score]
1,CTTATTCA,0.048
2,CTATTCTA,0.287
3,TCTGTCAA,-0.116
4,CTAGGCAC,-0.149
5,ACTACAAT,0.329
6,TAATAGCA,0.276
7,AAGTAACA,0.177
8,ATAGTGTA,0.346
9,ACCCATGC,-0.182
10,AATTACCC,0.185
11,GATTGCTA,0.18
12,AAATAGTC,0.049
13,AAATTTTC,0.182
14,GTTGAAAA,-0.013
15,CCTAGAAA,0.16
16,AACAACTT,0.144
17,CGACAACC,-0.054
18,GCAAATAA,0.158
19,GAAAAATA,0.273
20,TCTACCCA,0.234
21,ACCCACGT,-0.188
22,ACCGCTAA,0.13
23,CAAATTAC,0.33
24,GTACAAAC,0.304
25,ACGGGAGA,-0.12

row,Sequence,binding signal [E-score]
1,GCAATCTA,0.307
2,CATGCTCC,-0.102
3,ATTAGTTG,0.118
4,CGATATAG,0.238
5,CATCTGAA,-0.0216
6,AAATAGAA,0.36
7,AACTGCTA,0.0364
8,AGTTACAT,0.342
9,ACTCAGGC,-0.123
10,GCCGTAAA,-0.0195
11,AATTTACG,0.338
12,AGACCACG,-0.138
13,AATTATAA,0.274
14,GATAGTAC,0.184
15,GTAATCTA,0.313
16,AATGGTAG,0.441
17,CTATATCC,0.17
18,CATTCTAG,0.202
19,ATGTAGGA,0.201
20,TATTTAGA,0.0799
21,ATTCTACA,0.382
22,AAAATACG,0.266
23,AAAGGGTT,-0.0515
24,GGACGGAA,-0.113
25,CCGCAAGA,-0.109

row,Sequence,binding signal [E-score]
1,ATGCAAGC,-0.0317
2,GTATTGTA,0.212
3,AGATATAT,0.421
4,AGTAGGTG,0.127
5,ACGGTAGC,0.0805
6,CGTATATC,0.316
7,CGATAAGC,0.0146
8,AATAAAAC,0.228
9,AGATAGAA,0.308
10,AGTACTTA,0.355
11,GTAGCTAA,0.346
12,GATAAGTA,0.238
13,GTAATTAC,0.43
14,GCTACGGA,-0.0221
15,ATGATGGG,-0.0998
16,GTATAACA,0.141
17,ATAATGTG,0.167
18,GGGAGCAC,-0.183
19,AGATTCTC,0.00255
20,CGTTGTCA,0.0104
21,AGCGTGGA,0.126
22,ACTAACTA,0.367
23,AACAGTAG,0.362
24,ACCTACCG,0.148
25,AGCGGTAT,0.237
